Measurements published in PubChem BioAssay (NCATS).
Activity calls are given as the source filed them. No rule for the calls is given here.

Key:
[1] = Immunotoxin (HA22) sensitization/mitigation study. Vehicle arm (PBS) (AID 1159510)
[2] = Immunotoxin (SS1P) sensitization/mitigation study. Vehicle arm (DMEM) (AID 1159513)
Potency is read from the fitted curve at half-maximal effect.

## CCN(CC)CCn1c(=O)c(Cc2ccc(OC)cc2)nc2ccccc21
[1]
  Potency: inactive
[2]
  Potency: inactive

## CC(=O)OCC(=O)[C@@]1(O)[C@H](C)C[C@H]2[C@@H]3C=C(C)C4=Cc5c(cnn5-c5ccccc5)C[C@]4(C)[C@@H]3[C@@H](O)C[C@@]21C
[1]
  Potency: 1.32 µM (active)
[2]
  Potency: 26.4 µM (active)

## Cc1c(CN2CCN(C(=O)C(C)C)CC2)sc2c(N3CCOCC3)nc(-c3cnc(N)nc3)nc12
[1]
  Potency: 0.0935 µM (active)
[2]
  Potency: 0.0469 µM (active)

## CS(=O)(=O)c1ccc(C(=O)Nc2ccc(Cl)c(-c3ccccn3)c2)c(Cl)c1
[1]
  Potency: inactive
[2]
  Potency: inactive

## CC(=O)Nc1ccc([C@H](C)C(=O)Nc2ncc(C(C)C)s2)cc1
[1]
  Potency: 0.296 µM (active)
[2]
  Potency: 0.662 µM (active)

## Cc1ccc(-c2ncn(-c3ccc(Nc4nccc(-c5cccc(N6CCOCC6)c5)n4)cc3)n2)cn1
[1]
  Potency: 0.0264 µM (active)
[2]
  Potency: 0.0235 µM (active)

## COc1ccccc1-c1cccc(-c2c(O)c3cc(C#N)c(Cl)cc3[nH]c2=O)c1
[1]
  Potency: inactive
[2]
  Potency: inactive

## CC1(C)SCCN(S(=O)(=O)c2ccc(OCC#CCO)cc2)[C@@H]1C(=O)NO
[1]
  Potency: inactive
[2]
  Potency: inactive

## COc1cc(Oc2ccnc3cc(OC)c(OC)cc23)ccc1NC(=O)NC(C)c1nccs1 (configuration not stated)
[1]
  Potency: 16.6 µM (active)
[2]
  Potency: 20.9 µM (active)

## Cc1c(C(=O)Nc2ccc(N3C[C@@H](C)O[C@@H](C)C3)nc2)cccc1-c1ccc(OC(F)(F)F)cc1
[1]
  Potency: 20.9 µM (active)
[2]
  Potency: 23.5 µM (active)

## CCCS(=O)(=O)Nc1ccc(F)c(C(=O)c2c[nH]c3ncc(Cl)cc23)c1F
[1]
  Potency: 20.9 µM (active)
[2]
  Potency: 16.6 µM (active)
